We go through eight molecules from PubChem BioAssay (NCI).

Holding throughout (assay): NCI-60 one-dose screen, 48 h (100 = growth as untreated, 0 = no growth, -100 = all killed)
Common to all, as to details: 10 µM unless noted

In assay [1] the test system is DU-145 prostate.
Assay [2] has as its system K-562 leukemia.
Assay [3] deals with MALME-3M melanoma.
The subject of assay [4] is MDA-MB-231 breast.
For assay [5], the system named is RXF 393 renal.
In assay [6] the test system is SF-268 CNS.
For assay [7], the system named is SF-295 CNS.
Assay [8] has as its system SF-539 CNS.
Assay [9] deals with UACC-257 melanoma.
For assay [10], the system named is M14 melanoma.
Assay [11] relates to HCT-15 colon.
Assay [12] deals with HT29 colon.
In assay [13] the test system is SNB-75 CNS.
Assay [14] has as its system SNB-19 CNS.
Assay [15] concerns U251 CNS.
For assay [16], the system named is PC-3 prostate.
The subject of assay [17] is SK-MEL-5 melanoma.
For assay [18], the system named is UACC-62 melanoma.
The test system of assay [19] is LOX IMVI melanoma.
For assay [20], the system named is SK-MEL-28 melanoma.

The panel holds about 83,000 compounds, 20% with a hit somewhere; the sample as a whole holds those more often.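 Testing used 96-well plates and a 48-hour single-concentration exposure. Example: -40 means 40% of the starting cells died.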 Values without a mark were called inactive. The source made the active and inactive calls. How the source made its calls: active means growth percent below 10; inactive means the rest.

As to `C=CCc1c(O)c(C(=O)/C=C/c2ccccc2)c(OC)c2ccoc12`, the growth in [1] was 63.2%; in [2], 46.8%; in [3], 79.4%; in assay [4], 47.6%; in assay [5], 7.33% (active); in [6], 43%. Further, the growth is 34.5% in [7]; 24.8% in assay [8]; 40.6% in assay [9]; 59.3% in assay [10]; 39.6% in assay [11]; 27.9% in [12]. Moreover, the growth was 72.9% in assay [13]; 46.6% in [14]; 26.8% in [15]; 33.9% in [16]; 33.3% in assay [17]; 41.3% in assay [18]. The growth in assay [19] was 35.2%; in assay [20], 64.6%.
Turning to `O=C(N/N=C/c1ccc(Cl)cc1)c1[nH]c2ccc(Cl)cc2c1-c1ccccc1`, the growth in assay [1] was -2.5% (active); in [2], 39.3%; in [3] it was 62.3%; in assay [4], 9.64% (active); in [5] it was 34.6%; in assay [6] it was 27.2%. The growth is -24.1% (active) in [7]; -0.139% (active) in [8]; 59.9% in assay [9]; 20.2% in assay [10]; 11.2% in assay [11]; 19.4% in [12]. In addition, the growth in assay [13] is 70.5%; in [14], 15.1%; in assay [15] it was 10.4%; in assay [16], 17.2%; in assay [17], -36.6% (active); in [18], 30.7%. The growth was 19% in [19] and 93.3% in [20].
With `O=C(O)CCCN1C(=O)/C(=C/c2cn(-c3ccccc3)nc2-c2ccc([N+](=O)[O-])cc2)SC1=S`, the growth in [1] is 58.5%; in assay [2] it was 56.5%; in assay [3] it was 52.1%; in [4] it was 85.5%; in assay [5] it was 86.7%; in assay [6], 52.8%. Also, the growth in assay [7] is 34.8%; in assay [8], 55.5%; in assay [9], 84.6%; in assay [10] it was -8.74% (active); in [11] it was 35.8%; in assay [12], 87.1%. The growth in assay [13] was 95.7%; in [14], 48.9%; in assay [15] it was 38.2%; in [16], 56.4%; in assay [17] it was 52.7%; in assay [18] it was 47%. Also, the growth in assay [19] is 46.2%; in assay [20], 49.4%.
Consider `CCCCCCCCCCCCCCCCOCCCOP(=O)(O)C1CCCN(O)C1=O` (stereo not given), for which the growth in assay [1] is 24.6%; in [2] it was 19.4%; in [3], 20.4%; in assay [4], 42.7%; in assay [5], 7.41% (active); in assay [6], 5.39% (active). In addition, the growth in [7] was 3.46% (active); in assay [8], -4.5% (active); in assay [9], 18.2%; in assay [10], -3.96% (active); in assay [11] it was 7.93% (active); in assay [12], 23.1%. Besides, the growth in [13] is 22.8%; in assay [14], 22%; in [15], 18.7%; in assay [16] it was 13.5%; in assay [17] it was -65.8% (active); in assay [18] it was -13% (active). The figures for the growth in [19] and in [20] were 0.67% (active) and 38.3%, respectively.
Consider `Cc1ccc(C2=Nc3c(N)ncnc3NC(c3cccc(Nc4ccnc5cc(C(F)(F)F)ccc45)c3)C2)cc1` (stereo not given), for which the growth in assay [1] is 64.9%; in assay [2], 5.65% (active); in assay [3], 35.3%; in assay [4] it was 29.6%; in assay [5] it was 0.783% (active); in assay [6], 40.1%. The growth in [7] is 25%; in assay [8], 56.1%; in assay [9] it was 51.7%; in assay [10] it was 16%; in assay [11] it was 6.14% (active); in assay [12], 5.98% (active). The growth in assay [13] was 21.7%; in assay [14], 43.6%; in assay [15], 31.1%; in assay [16], 16.1%; in [17], 12.1%; in [18], 48.7%. Moreover, the growth in [19] was 26.7%; in assay [20] it was 52.3%.
As to `O=C(N(c1ccccc1)c1ccccc1)n1cc(I)c2nc(Cl)nc(Cl)c21`, the growth was 43.3% in assay [1]; 20.8% in [2]; 73.4% in assay [3]; 67.6% in assay [4]; 40.1% in assay [5]; 34.3% in assay [6]. Besides, the growth is 48.2% in [7]; 56.8% in [8]; 53.7% in assay [9]; 57.4% in assay [10]; 30.6% in [11]; 29.7% in [12]. Further, the growth was 35.1% in assay [13]; 46.8% in assay [14]; 24.2% in assay [15]; 32.1% in [16]; 63.9% in assay [17]; 37.2% in assay [18]. Moreover, the growth in [19] is 31.1%; in assay [20] it was 88.2%.
Take `COC(=O)[C@@H](CCCCNC(=O)[C@]12CCC(C)(C)C[C@@H]1C1=CC[C@@H]3[C@@]4(C)C/C(=C/c5ccco5)C(=O)C(C)(C)[C@@H]4CC[C@@]3(C)[C@]1(C)CC2)NC(=O)[C@]12CCC(C)(C)C[C@@H]1C1=CC[C@@H]3[C@@]4(C)C/C(=C/c5ccco5)C(=O)C(C)(C)[C@@H]4CC[C@@]3(C)[C@]1(C)CC2`: the growth in assay [1] was 115%; in assay [2], 95.8%; in [3] it was 102%; in assay [4] it was 92.4%; in [5] it was 119%; in [6] it was 104%. In addition, the growth in assay [7] was 101%; in [8] it was 97.1%; in assay [9] it was 100%; in assay [10], 107%; in assay [11], 103%; in [12], 112%. The growth in [13] is 106%; in [14], 95.3%; in assay [15], 106%; in assay [16] it was 90.3%; in assay [17], 97.5%; in assay [18] it was 97.8%. In addition, the growth in assay [19] and in assay [20] was 107% each time.
Turning to `CCCCCN1C(=O)/C(=c2\sc3n(c2=O)C2C(NN=3)N(CC)C(=O)N2CC)c2ccccc21` (stereo not given), the growth was -67.1% (active) in [1]; -71.9% (active) in assay [2]; -32.4% (active) in assay [3]; -30.8% (active) in assay [4]; -28.9% (active) in assay [5]; -2.82% (active) in assay [6]. Also, the growth in assay [7] was -24.8% (active); in assay [8] it was -90.2% (active); in assay [9] it was 31.5%; in [10], -9.92% (active); in [11], 1.05% (active); in assay [12], -57.1% (active). The growth was -51.5% (active) in assay [13]; -1.3% (active) in assay [14]; -83.4% (active) in [15]; -20.2% (active) in [16]; 16.8% in assay [17]; 10.7% in assay [18]. In addition, the growth was -43.5% (active) in assay [19] and 19.2% in assay [20].
